Measurements taken from PMC4336329 (PLoS ONE, 2015).
The whole screen tested about 310,000 compounds, of which about 14,000 (4.5%) showed an effect of 50% or more. The effect is printed as a negative number. The sample holds strong results, similar compounds and a random draw of the others, so the mix is not that of the screen.

Molecular target: human ether-à-go-go-related gene (hERG) potassium channel (human, UniProt Q12809)
Assay: primary screen, population patch clamp on CHO cells stably expressing hERG; higher = less effect of the substance
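Note: peak tail current of the secondary pulse compared with the same well before compound.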

human ether-à-go-go-related gene (hERG) potassium channel, sequence (Q12809 whole entry, looked up): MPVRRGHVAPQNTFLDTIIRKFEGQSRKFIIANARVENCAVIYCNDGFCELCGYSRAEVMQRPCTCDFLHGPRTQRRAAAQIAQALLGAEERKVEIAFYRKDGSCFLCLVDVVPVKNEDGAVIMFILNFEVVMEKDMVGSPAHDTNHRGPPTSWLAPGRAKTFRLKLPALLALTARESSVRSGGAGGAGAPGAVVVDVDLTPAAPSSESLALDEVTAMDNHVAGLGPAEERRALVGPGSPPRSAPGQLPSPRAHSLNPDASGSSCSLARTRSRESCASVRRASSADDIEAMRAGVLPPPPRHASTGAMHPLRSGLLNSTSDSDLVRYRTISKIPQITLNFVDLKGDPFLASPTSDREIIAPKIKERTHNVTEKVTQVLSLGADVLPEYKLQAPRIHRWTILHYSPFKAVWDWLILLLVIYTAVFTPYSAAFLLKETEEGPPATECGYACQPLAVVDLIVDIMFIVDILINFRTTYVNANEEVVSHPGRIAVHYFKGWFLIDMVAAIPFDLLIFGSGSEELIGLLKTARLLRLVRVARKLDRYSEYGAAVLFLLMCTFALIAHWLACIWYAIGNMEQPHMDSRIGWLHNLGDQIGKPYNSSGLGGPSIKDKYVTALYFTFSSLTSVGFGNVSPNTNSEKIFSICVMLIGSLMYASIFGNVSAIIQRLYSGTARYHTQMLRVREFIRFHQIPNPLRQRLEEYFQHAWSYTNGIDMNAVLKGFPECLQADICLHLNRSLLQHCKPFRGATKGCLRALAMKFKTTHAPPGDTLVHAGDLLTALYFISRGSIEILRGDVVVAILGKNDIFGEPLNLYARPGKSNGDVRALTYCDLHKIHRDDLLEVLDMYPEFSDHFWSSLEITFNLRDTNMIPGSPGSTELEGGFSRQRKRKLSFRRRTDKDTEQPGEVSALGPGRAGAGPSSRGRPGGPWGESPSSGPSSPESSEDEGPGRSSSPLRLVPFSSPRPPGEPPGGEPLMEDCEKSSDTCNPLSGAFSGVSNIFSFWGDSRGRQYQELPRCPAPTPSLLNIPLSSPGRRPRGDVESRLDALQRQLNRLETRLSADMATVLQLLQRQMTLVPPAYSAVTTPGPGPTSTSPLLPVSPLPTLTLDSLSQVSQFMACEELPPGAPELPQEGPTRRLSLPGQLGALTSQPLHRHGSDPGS

First: Fc1ccc(-[n+]2nc(Nc3ccccc3)sc2-c2ccc(OCc3ccccc3)cc2)cc1.[Cl-]
Second: COc1ccc(C(c2nnnn2Cc2ccccc2)N2CCN(c3ccccc3)CC2)cc1.Cl (centres unmarked)
The “hERG current change (%, negative = inhibition) at 10uM” value of the first is lower: -20.5% for the first, -6.94% for the second.

Going from Cc1ccccc1OCc1nnc2n1CC(C)S2 (centres unmarked) to Brc1ccccc1C1=Nn2c(nnc2-c2ccccc2)SC1, the “hERG current change (%, negative = inhibition) at 10uM” value rises from 7.43% to 14.5%.

First: CCCCC(=O)Nc1ccc(NC(=S)NC(=O)CC)cc1OC
Second: COC(=O)c1cc(NC(=O)c2cccc(F)c2)cc(C(=O)OC)c1
The “hERG current change (%, negative = inhibition) at 10uM” value of the first is lower: -0.84% for the first, 5.98% for the second.

Compared with O=C(OCC(=O)N1CCC(c2ccccc2)=N1)c1ccc([N+](=O)[O-])s1, O=C(Nc1ccc(S(=O)(=O)N2CCN(c3ccccc3)CC2)cc1)c1cccs1 is higher in “hERG current change (%, negative = inhibition) at 10uM” value: -34.7% for the first, 8.53% for the second.

First: CC(C)c1ccc(/C=N/NC(=O)c2cccc(S(=O)(=O)N3CCOCC3)c2)cc1
Second: CC(CNC(=O)Cn1ccc2cc(S(=O)(=O)N3CCCC3)ccc21)c1ccccc1 (centres unmarked)
The “hERG current change (%, negative = inhibition) at 10uM” value of the first is higher: 10.1% for the first, -9.17% for the second.

Going from CN(C)c1ccc(C2C3C(=O)N(c4ccc(C(=O)O)cc4)C(=O)C3ON2c2ccccc2)cc1 (centres unmarked) to CN(C)c1ccc(C2C3C(=O)NC(=O)C3ON2c2ccc(Cl)cc2)cc1 (centres unmarked), the “hERG current change (%, negative = inhibition) at 10uM” value falls from 7.23% to -64%.

Compared with Cc1ccc(N2OC3C(=O)NC(=O)C3C2c2ccco2)cc1 (centres unmarked), Cc1ccc(N2C(=O)C(Cc3ccc(O)cc3)NC2=S)cc1C (centres unmarked) is lower in “hERG current change (%, negative = inhibition) at 10uM” value: 7.89% for the first, -7.04% for the second.

Compared with O=C(Cn1cnc2c(cnn2-c2ccccc2Cl)c1=O)N1CCc2ccccc21, Cc1ccc(-n2ncc3ccccc3c2=O)cc1Cl is lower in “hERG current change (%, negative = inhibition) at 10uM” value: -0.441% for the first, -3.72% for the second.

Going from O=C(NCCc1ccccc1)c1ccco1 to O=C(Nc1ccnn1C1CCN(CCCc2ccccc2)CC1)c1ccccc1, the “hERG current change (%, negative = inhibition) at 10uM” value falls from 0.15% to -80.8%.

Going from Cc1nonc1CC(=O)N1CCCC(C(=O)c2ccc(Cl)cc2)C1 (centres unmarked) to Cc1nonc1CC(=O)N1CCCC(C(=O)c2cccc(C(F)(F)F)c2)C1 (centres unmarked), the “hERG current change (%, negative = inhibition) at 10uM” value falls from -8.66% to -56.2%.

First: O=C(c1cccc(C(F)(F)F)c1)C1CCCN(C(=O)C2CCOCC2)C1 (centres unmarked)
Second: CC(C)(C)c1ccc(C(=O)C2CCCN(C(=O)C3CCOCC3)C2)cc1 (centres unmarked)
The “hERG current change (%, negative = inhibition) at 10uM” value of the first is lower: -51.3% for the first, -7.14% for the second.

Compared with Cc1noc(C)c1C(=O)N1CCCC(C(=O)c2cccc(C(F)(F)F)c2)C1 (centres unmarked), CC1=C(C(=O)N2CCCC(C(=O)c3cccc(C(F)(F)F)c3)C2)OCCO1 (centres unmarked) is higher in “hERG current change (%, negative = inhibition) at 10uM” value: -22.6% for the first, 2.26% for the second.

First: O=C(COC(=O)C1CSC2(c3ccc(F)cc3)CCC(=O)N12)NC(=O)NC1CCCC1 (centres unmarked)
Second: COc1ccc(Cn2nnnc2C(c2ccc(F)cc2)N2CCN(C3CCCC3)CC2)cc1 (centres unmarked)
The “hERG current change (%, negative = inhibition) at 10uM” value of the first is higher: -4.24% for the first, -52.6% for the second.

Compared with O=C1c2ccccc2C(=O)C1c1ccccn1, O=C1c2ccccc2C(=O)N1CCc1nc(-c2cccnc2)no1 is lower in “hERG current change (%, negative = inhibition) at 10uM” value: 6.76% for the first, -12.2% for the second.

Compared with CC(=O)C(Sc1ccc2nnc(-c3ccc(F)cc3)n2n1)C(C)=O, CC(=O)C(Sc1ccc2nnc(-c3cccnc3)n2n1)C(C)=O is lower in “hERG current change (%, negative = inhibition) at 10uM” value: 8.13% for the first, -2.29% for the second.

Going from O=C(CSc1ccc2nnc(-c3cccnc3)n2n1)Nc1ccc(F)cc1 to Fc1ccc(CSc2ccc3nnc(-c4cccnc4)n3n2)cc1, the “hERG current change (%, negative = inhibition) at 10uM” value falls from -31.5% to -71.5%.

Going from Cc1ccc(CSc2nnc(-c3cccnc3)n2N)cc1 to Cc1ccc(CSc2ccc3nnc(-c4cccnc4)n3n2)cc1, the “hERG current change (%, negative = inhibition) at 10uM” value falls from 18% to -79.3%.

First: CCSc1ccc2nnc(-c3cccc(F)c3)n2n1
Second: CCSc1ccc2nnc(-c3ccc(F)cc3)n2n1
The “hERG current change (%, negative = inhibition) at 10uM” value of the first is higher: -33.6% for the first, -55.6% for the second.

Going from CCC(Sc1ccc2nnc(-c3ccc(F)cc3)n2n1)C(=O)OC (centres unmarked) to COC(=O)CSc1ccc2nnc(-c3ccc(F)cc3)n2n1, the “hERG current change (%, negative = inhibition) at 10uM” value rises from -48.3% to -43.7%.

Compared with Fc1ccc(CSc2ccc3nnc(-c4cccs4)n3n2)cc1, Cc1ccc(CNc2ccc3nnc(-c4ccccc4)n3n2)cc1 is lower in “hERG current change (%, negative = inhibition) at 10uM” value: 17.1% for the first, 15.7% for the second.

Compared with CCCN(CCC)CCCNc1ccc2nnc(-c3ccc(F)cc3)n2n1, CCOc1ccc(CCNc2ccc3nnc(-c4ccccc4)n3n2)cc1OCC is higher in “hERG current change (%, negative = inhibition) at 10uM” value: -55.9% for the first, 1.95% for the second.

Going from COc1ccc(CNC(=O)C(c2cccs2)N(C(=O)c2csnn2)C2CC2)cc1 (centres unmarked) to CC(NC(=O)c1cc2ccccc2o1)c1cccs1 (centres unmarked), the “hERG current change (%, negative = inhibition) at 10uM” value falls from -12.2% to -15.6%.

First: CC(Sc1nc(O)c(-c2ccccc2)c(=O)[nH]1)C(=O)Nc1ccc(Cl)cc1 (centres unmarked)
Second: Cc1nc2ccccn2c1C(=O)Nc1ccc(Cl)cc1
The “hERG current change (%, negative = inhibition) at 10uM” value of the first is higher: 26.9% for the first, 1.65% for the second.

Compared with COc1ccc(N=Cc2c(O)[nH]c3ccccc23)cc1, CCC(C)(C)n1nnnc1C(c1cc2ccc(OC)cc2[nH]c1=O)N1CCc2ccccc2C1 (centres unmarked) is lower in “hERG current change (%, negative = inhibition) at 10uM” value: 0.417% for the first, -27.9% for the second.

Compared with Fc1cccc(Cl)c1Cn1ncc2ccccc21, O=C(Nc1ccnn1C1CCN(CCCc2ccccc2)CC1)c1ccccc1Cl is lower in “hERG current change (%, negative = inhibition) at 10uM” value: -7.36% for the first, -82.2% for the second.

Compared with C=CCSc1nc(N)cc(=O)[nH]1, Cc1cc2c(c(=O)n1CCN(C)C)C(c1ccncc1)C(C#N)=C(N)O2 (centres unmarked) is higher in “hERG current change (%, negative = inhibition) at 10uM” value: 0.914% for the first, 19.6% for the second.

Compared with c1ccc(CN2CCN(CCCNc3ccc4nnc(-c5ccccc5)n4n3)CC2)cc1, Cc1ccccc1C(=O)Nc1ccnn1C1CCN(CCCc2ccccc2)CC1 is lower in “hERG current change (%, negative = inhibition) at 10uM” value: -59.7% for the first, -78.4% for the second.

Going from CCn1cc(C(=O)N(C)c2ccc(OC)cc2OC)c2cc(OC)c(OC)cc2c1=O to COc1ccc(CC(=O)NC(c2ccccc2)c2ccc(C)cc2)c(OC)c1 (centres unmarked), the “hERG current change (%, negative = inhibition) at 10uM” value falls from 12.4% to 11.3%.

Going from NS(=O)(=O)c1ccc(Oc2ccc(S(N)(=O)=O)cc2)cc1 to CNS(=O)(=O)c1ccc(Oc2ccc(S(=O)(=O)NC)cc2)cc1, the “hERG current change (%, negative = inhibition) at 10uM” value rises from 0.75% to 13.2%.

Going from C=CS(=O)(=O)c1ccc(Oc2ccc(S(=O)(=O)C=C)cc2)cc1 to CC(=O)c1ccccc1NS(=O)(=O)c1ccc2c(c1)CC(=O)N2, the “hERG current change (%, negative = inhibition) at 10uM” value rises from -64.3% to 2.66%.

First: Cc1cc2c(c(=O)n1CCN(C)C)C(c1ccccc1Br)C(C#N)=C(N)O2 (centres unmarked)
Second: Cc1cc2c(c(=O)n1CCN(C)C)C(c1ccc(Br)cc1)C(C#N)=C(N)O2 (centres unmarked)
The “hERG current change (%, negative = inhibition) at 10uM” value of the first is higher: -26.1% for the first, -58.5% for the second.

First: COc1ccccc1C(c1nnnn1Cc1ccccc1)N1CCN(C2CCCC2)CC1.Cl (centres unmarked)
Second: COc1ccc(OC)c(C(c2nnnn2Cc2ccccc2)N2CCN(C3CCCCC3)CC2)c1.Cl (centres unmarked)
The “hERG current change (%, negative = inhibition) at 10uM” value of the first is higher: -35.5% for the first, -53.9% for the second.

First: CCN1CCN(C(c2ccccc2)c2nnnn2Cc2ccc(OC)cc2)CC1.Cl (centres unmarked)
Second: COc1ccc(C(c2nnnn2Cc2ccc(F)cc2)N2CCN(c3ccccc3)CC2)cc1 (centres unmarked)
The “hERG current change (%, negative = inhibition) at 10uM” value of the first is higher: 10.7% for the first, -4.37% for the second.

First: COc1ccc(C(c2nnnn2Cc2ccc(F)cc2)N2CCN(c3ccc(OC)cc3)CC2)cc1 (centres unmarked)
Second: COc1ccc(Cn2nnnc2C(c2ccc(C)cc2)N2CCN(C3CCCC3)CC2)cc1.Cl (centres unmarked)
The “hERG current change (%, negative = inhibition) at 10uM” value of the first is higher: -7.57% for the first, -63.8% for the second.

First: c1ccc(Cn2nnnc2C(c2cccnc2)N2CCN(C3CCCCC3)CC2)cc1 (centres unmarked)
Second: COc1ccc(Cn2nnnc2C(c2ccc3ncccc3c2)N2CCN(C3CCCCC3)CC2)cc1 (centres unmarked)
The “hERG current change (%, negative = inhibition) at 10uM” value of the first is higher: -24.9% for the first, -82.8% for the second.

Going from c1cnc2ccc(C(c3nnnn3C3CCCC3)N3CCSCC3)cc2c1 (centres unmarked) to CCC(C)(C)n1nnnc1C(c1cc2ccc(OC)cc2[nH]c1=O)N1CCN(C2CCCCC2)CC1 (centres unmarked), the “hERG current change (%, negative = inhibition) at 10uM” value falls from -3.72% to -59.6%.

First: COc1ccc(OC)c(C(c2nnnn2Cc2ccccc2)N2CCN(C)CC2)c1.Cl (centres unmarked)
Second: CCC(C)(C)n1nnnc1C(c1cc2ccc(OC)cc2[nH]c1=O)N1CCCCC1 (centres unmarked)
The “hERG current change (%, negative = inhibition) at 10uM” value of the first is higher: 3.17% for the first, -26.3% for the second.

First: Cc1ccc(N(CC(O)Cn2c3ccccc3c3ccccc32)S(C)(=O)=O)cc1 (centres unmarked)
Second: Cc1c(NC(=S)NC(=O)C(c2ccccc2)c2ccccc2)cccc1C(=O)O
The “hERG current change (%, negative = inhibition) at 10uM” value of the first is higher: 9.82% for the first, -3.41% for the second.

Going from Cc1cccc(NC(=O)c2cc(NC(=O)c3ccco3)ccc2Cl)n1 to COc1ccccc1C(=O)Nc1ccnn1C1CCN(CCCc2ccccc2)CC1, the “hERG current change (%, negative = inhibition) at 10uM” value falls from -29.1% to -78.3%.

Compared with CN(C)c1nc2c(N)ncnc2n1[C@H]1O[C@@H](CO)[C@H](O)[C@@H]1O, CCOC(=O)c1cnc(-n2nc(C)cc2C)nc1Oc1ccc(C#N)cc1 is higher in “hERG current change (%, negative = inhibition) at 10uM” value: 7.28% for the first, 21.3% for the second.

First: Br.COc1ccc(Nc2nc(-c3sc(NC(C)=O)nc3C)cs2)cc1
Second: COc1ccccc1NC(=O)C1(C)Cc2ccccc2C(=O)O1 (centres unmarked)
The “hERG current change (%, negative = inhibition) at 10uM” value of the first is higher: 3.32% for the first, -10.2% for the second.

Going from CC(=O)CCC(=O)N1CCC(n2nccc2NC(=O)c2ccccc2C)CC1 to O=C(Nc1ccnn1C1CCN(Cc2ccn[nH]2)CC1)c1ccccc1, the “hERG current change (%, negative = inhibition) at 10uM” value falls from 9.06% to -18.2%.

First: C=CCNC(=S)Nc1ccc(N(C)C)cc1
Second: CCCCn1nnnc1SCC(=O)NNC(=O)C1CCCCC1
The “hERG current change (%, negative = inhibition) at 10uM” value of the first is lower: -6% for the first, -1.79% for the second.
